PubChem BioAssay (Tox21)
Results filed as inconclusive are left out. A call without a number means that no potency is given here. The source made the active and inactive calls. Calls follow the shape of the dose curve; as a rule, active = well fitted cell-killing curve with a large enough effect in the repeat runs; inconclusive = weak or mixed curves, or effect the other way; inactive = flat fitted curve, though single readings scatter.

test: cAMP Responsive Elements (CRE) small molecule antagonists, cell-based qHTS assay: qHTS cell viability counter screen (AID 2060913); details: CRE-bla HEK293T viability, CellTiter-Glo luminescence, 5 h; series mostly up to 92.4 µM; also: nearly all actives have a fitted effect of over 40% in size
Excerpt: U.S. Tox21 Program National Center for Advancing Translational Sciences [NCATS] Division of Preclinical Innovation [DPI] U.S. Environmental Protection Agency [EPA] National Institutes of Environmental Health Sciences [NIEHS] National Toxicology Program [NTP] U.S. Food and Drug Administration [FDA] Tox21 Assay Overview: CREB (cyclic-AMP Responsive Element Binding Protein) is a cellular transcription factor. It binds to certain DNA sequences called cAMP Responsive Elements (CRE) and regulates the transcription of the genes. […] This cell line can be used to find agonists/antagonists of the cyclic AMP signaling pathway. The activation of the report gene under culture conditions can be detected by fluorescence intensity. This cell line has been used to screen the Tox21 10K compound library to identify agonists that induce oxidative stress. The cytotoxicity of the Tox21 compound library against the CRE-bla cell line was tested in parallel by measuring the cell viability using CellTiter-Glo assay (Promega, Madison, WI) in the same wells.
Tox21 Assay Protocol Summary: CRE-bla Hek 293T cells were suspended in assay medium (DMEM containing 10% dialyzed FBS, 0.1 mM NEAA, 1 mM sodium pyruvate and 25 mM HEPES) and dispensed at 2,000 cells/4 uL /well into 1536-well black wall/clear bottom plates using a Multidrop Combi (ThermoFisher Scientific, Waltham, MA) dispenser. After the assay plates were incubated at 37 C/5% CO2 for 18 hrs, 23 nL of compounds dissolved in DMSO, positive controls or DMSO only was transferred to the assay plate by a pintool workstation (Kalypsys, San Diego, CA), followed by addition of 1 uL of 1.25uM NKH477 (0.25 uM as final concentration) in assay medium using a Flying Reagent Dispenser (Aurora Discovery, San Diego, CA). The plates were incubated at 37 C and 5% CO2 for 3 hrs. Then 1 uL of LiveBLAzer B/G FRET substrate (Invitrogen, Carlsbad, CA) was added to each well using Bioraptr Flying Reagent Dispenser (FRD, Aurora Discovery, San Diego, CA). The plates were incubated at room temperature for 2 h, then fluorescence intensities were measured using an Envision plate reader (PerkinElmer, Shelton, CT) at Excitation 405nm, Emission 460nm and 530nm. The % activity was determined from the ratio of 460nm/530nm. For cell viability readout that measures cytotoxicity, 4 uL /well of CellTiter-Glo reagent was added into the assay plates using Bioraptr FRD. After 30 min incubation at room temperature, the luminescence intensity in the assay plates was measured using a ViewLux (PerkinElmer, Shelton, CT) plate reader.
Potency is read from the fitted curve at half-maximal effect.

Row | Compound | Potency
1 | CCCCCCCCCCCCCCCCOP(=O)([O-])OCC[N+](C)(C)C | inactive
2 | O=C(O)c1cc(C(=O)O)cc([N+](=O)[O-])c1 | inactive
3 | COC1CCC=CO1 (stereo not given) | inactive
4 | CCCCCN=C(N)N/N=C/c1c[nH]c2ccc(OC)cc12 | 29.8 µM (active)
5 | O=C1NC(=O)c2ccccc21 | inactive
6 | CC(C)N(C)C | inactive
7 | NC(=O)c1ccc(N)cc1 | inactive
8 | CC(C)(C)C1=CC(=O)C(C(C)(C)C)=CC1=O | inactive
9 | O=[N+]([O-])c1ccc(Oc2ccc([N+](=O)[O-])cc2)cc1 | inactive
10 | CC(C=O)Cc1ccc(C(C)C)cc1 (stereo not given) | inactive
11 | CCCC(=O)c1cc(O)c(O)cc1O | inactive
12 | OCC(CO)(CBr)CBr | inactive
13 | CCCC(=O)O | inactive
14 | CN1C(=O)c2ccc([N+](=O)[O-])cc2C1=O | inactive
15 | Cc1c(NC(=O)c2cccnc2)c(=O)n(-c2ccccc2)n1C | inactive
16 | CC(C)(O)c1ccccc1 | inactive
17 | CCCCCCc1ccc(N)cc1 | inactive
18 | O=C1CCCCCCCCCCC(=O)OCCO1 | inactive
19 | COCC(=O)O | inactive
20 | Oc1ccc(Cl)cc1Cc1cc(Cl)ccc1O | 50.8 µM (active)

Row | Compound | Potency
21 | NS(=O)(=O)c1cc2c(cc1Cl)NC(C1CC3C=CC1C3)NS2(=O)=O (stereo not given) | inactive
22 | C=COCC1CCC(COC=C)CC1 (stereo not given) | inactive
23 | Cc1cccc(C)c1 | inactive
24 | CCCCC(CC)COC(=O)CS (stereo not given) | inactive
25 | O=C(Oc1ccccc1)c1ccc2ccccc2c1O | inactive
26 | CCCCCCCCCCCCO | inactive
27 | C/C=C1\C(=O)C[C@H]2[C@@H]3CCC4=CC(=O)CC[C@]4(C)[C@H]3CC[C@]12C | inactive
28 | O=C(CCCN1CCC(O)(c2ccc(Br)cc2)CC1)c1ccc(F)cc1 | inactive
29 | Cc1c(N(C)CS(=O)(=O)O)c(=O)n(-c2ccccc2)n1C | inactive
30 | CCCCCc1ccc(Cl)cc1 | inactive
31 | CC(CCl)OP(=O)(OC(C)CCl)OC(C)CCl (stereo not given) | inactive
32 | NS(=O)(=O)c1ccc(C(=O)O)cc1 | inactive
33 | OCCCc1cccnc1 | inactive
34 | CCCCCc1cccc(=O)o1 | inactive
35 | NS(=O)(=O)c1cc2c(cc1Cl)NC(C(Cl)Cl)NS2(=O)=O (stereo not given) | inactive
36 | CCCCCC(=O)O[C@]1(C(C)=O)CC[C@H]2[C@@H]3CCC4=CC(=O)CC[C@]4(C)[C@H]3CC[C@@]21C | inactive
37 | NNC(=O)OCc1ccccc1 | inactive
38 | c1ccc(-c2nn[nH]n2)cc1 | inactive
39 | CCNc1nc(NC(C)(C)C)nc(OC)n1 | inactive
40 | CC(C)(C)NC(=O)[C@@H]1C[C@@H]2CCCC[C@@H]2CN1C[C@@H](O)[C@H](Cc1ccccc1)NC(=O)[C@H](CC(N)=O)NC(=O)c1ccc2ccccc2n1 | 61.9 µM (active)
